# Records with an inconclusive call do not appear. Activity calls are given as the source filed them.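 How the source made its calls, unless noted: active means thallium flux through the channel raised or lowered by more than 3 SD from vehicle-only wells, actives on both sides; inactive means the rest.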
# Assays:
# [1] = modulation of C. elegans fzo-1 (AID 1259413; call rule not given here;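 further: fzo-1 mutant C. elegans worms in liquid wells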); settings: C. elegans fzo-1 modulator screen, mean read-out; stronger effect = higher value
# F380Y/beta1 = test: modulators of BK channel variants, profiling panel, selectivity assay, cell-based, U2OS BacMam, thallium flux, beta subunits (AID 1259406); settings: at 30 µM;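 further: initial slope of Thallos dye fluorescence rise after thallium is added; log ratio against the mean of 0.3% DMSO vehicle wells on the same plate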
# F380Y/beta4 = test: as above; settings: at 30 µM
# R275C/beta4 = test: as above; settings: at 30 µM
# R275C/Slo1WT/beta2 = test: as above; settings: at 30 µM
# [2] = polyglutamine-triggered caspase-3 activation inhibitors, cell-based (AID 1583); settings: polyglutamine-induced caspase-3 activation, cell assay; stronger effect = higher value;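 tested at 10 µM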
# [3] = suppressors of polyQ aggregation in yeast, 75Q-TubU reporter (AID 1593); settings: Yeast 75Q polyglutamine aggregation reporter
# [4] = inhibitors of mitochondrial cytochrome c release, biochemical, purified mitochondria (AID 1603); settings: stronger effect = lower value;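 further: mouse liver mitochondria challenged with calcium chloride; signal normalized to the plate average as 100%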
# [5] = circadian clock period modulators, cell-based, LOPAC library, luminescence reporter (AID 2774; call rule not given here;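 further: values are relative to mean of DMSO wells on each plate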); settings: circadian reporter cells, at 7 µM, actives lie on both sides
# [6] = phospholipid biosynthesis inhibitors in animal cells, primary screen, cell-based, LOPAC library, screen 4 (AID 1347384; call rule not given here); settings: phospholipid biosynthesis inhibition screen, at 10 µM
# [7] = SU-DIPG-VI glioma cell viability, MIPE4.0 library, CellTiter-Glo luminescence, qHTS (AID 1347066; cut-off not given, nearly all actives have AC50 up to about 30 µM;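 further: cells exposed to compound for 48 hours before readout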); settings: CellTiter-Glo ATP luminescence
# [8] = tested on: Aerobactin synthetase IucA (Klebsiella pneumoniae); test: IucA aerobactin synthetase inhibitors, biochemical, Tocris library, absorbance (AID 1345561; call rule not given here;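 further: 100% = enzyme without compound and 0% = no enzyme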); settings: purified IucA enzyme assay, absorbance (OD) read-out; stronger effect = lower value;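 tested at 8 µM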
# [9] = modifiers of HSF1 nuclear foci, imaging, Selleck Cancer Library (AID 1347162; in the data active means plate-normalised HSF1 focus index below about 0.46); settings: human cells, at 10 µM; SSMD: measured here: HSF1 foci SSMD mean; cell count: measured here: cell number; plate-normalised HSF1 focus index: stronger effect = lower value
structure (smiles),measurement,setting,value
CC1(C)SC2C(NC(=O)COc3ccccc3)C(=O)N2C1C(=O)O (centres undefined),mean signal,[1],260 (inactive)
same,log fold change Tl+ flux,F380Y/beta1,0.027 (inactive)
same,log fold change Tl+ flux,F380Y/beta4,-0.00549 (inactive)
same,log fold change Tl+ flux,R275C/beta4,0.0174 (inactive)
same,log fold change Tl+ flux,R275C/Slo1WT/beta2,0.0607 (inactive)
C#C[C@]1(O)CC[C@H]2[C@@H]3CCC4=CC(=O)CC[C@@H]4[C@H]3CC[C@@]21C,log fold change Tl+ flux,F380Y/beta1,0.0886 (inactive)
same,log fold change Tl+ flux,F380Y/beta4,0.0669 (inactive)
same,log fold change Tl+ flux,R275C/beta4,-0.0715 (inactive)
same,log fold change Tl+ flux,R275C/Slo1WT/beta2,-0.0385 (inactive)
CCN1CCN(C(=O)N[C@@H](C(=O)N[C@@H]2C(=O)N3[C@@H]2SC(C)(C)[C@@H]3C(=O)O)c2ccccc2)C(=O)C1=O,mean signal,[1],257 (inactive)
same,log fold change Tl+ flux,F380Y/beta1,0.00225 (inactive)
same,log fold change Tl+ flux,F380Y/beta4,-0.0114 (inactive)
same,log fold change Tl+ flux,R275C/beta4,0.0304 (inactive)
same,log fold change Tl+ flux,R275C/Slo1WT/beta2,0.0399 (inactive)
CNCCC=C1c2ccccc2CCc2ccccc21,inhibition,[2],16.9%
same,score,[3],1.22
same,cytochrome c release ratio,[4],0.98
same,period change,[5],0.025 h (inactive)
same,mean signal,[1],233 (inactive)
same,outcome,[6],inactive
same,log fold change Tl+ flux,F380Y/beta1,0.0784 (inactive)
same,log fold change Tl+ flux,F380Y/beta4,0.255 (active)
same,log fold change Tl+ flux,R275C/beta4,0.121 (inactive)
same,log fold change Tl+ flux,R275C/Slo1WT/beta2,-0.0571 (inactive)
CC(=O)OCC(=O)[C@@]1(O)CC[C@H]2[C@@H]3C[C@H](C)C4=CC(=O)C=C[C@]4(C)[C@H]3[C@@H](O)C[C@@]21C,mean signal,[1],251 (inactive)
same,log fold change Tl+ flux,F380Y/beta1,0.0602 (inactive)
same,log fold change Tl+ flux,F380Y/beta4,0.0393 (inactive)
same,log fold change Tl+ flux,R275C/beta4,0.0801 (inactive)
same,log fold change Tl+ flux,R275C/Slo1WT/beta2,0.0333 (inactive)
CCCc1nc(C(C)(C)O)c(C(=O)OCc2oc(=O)oc2C)n1Cc1ccc(-c2ccccc2-c2nn[nH]n2)cc1,mean signal,[1],232 (inactive)
C=CC1=C(C(=O)O)N2C(=O)[C@@H](NC(=O)/C(=N\O)c3csc(N)n3)[C@H]2SC1 (stereo in doubt),mean signal,[1],293 (inactive)
same,outcome,[7],inactive
COc1ccc2c3c1O[C@H]1C[C@@H](O)C=C[C@@]31CCN(C)C2,inhibition,[2],-3.14%
same,score,[3],1.34
same,cytochrome c release ratio,[4],0.63
same,mean signal,[1],226 (inactive)
same,remaining activity,[8],110% (inactive)
same,outcome,[7],inactive
C[C@H](CCC(=O)O)[C@H]1CC[C@H]2[C@@H]3[C@@H](O)C[C@@H]4C[C@H](O)CC[C@]4(C)[C@H]3CC[C@]12C,outcome,[7],inactive
same,log fold change Tl+ flux,F380Y/beta1,0.0488 (inactive)
same,log fold change Tl+ flux,F380Y/beta4,0.0547 (inactive)
same,log fold change Tl+ flux,R275C/beta4,-0.0188 (inactive)
same,log fold change Tl+ flux,R275C/Slo1WT/beta2,-0.0131 (inactive)
C[C@]12CC[C@@H]3c4ccc(O)cc4CC[C@H]3[C@@H]1CC[C@@H]2O,period change,[5],0.19 h (inactive)
same,outcome,[7],inactive
same,SSMD,[9],2.53
same,cell count,[9],7010
same,plate-normalised HSF1 focus index,[9],1.15 (inactive)
same,outcome,[6],inactive
CC1(C)S[C@@H]2[C@H](NC(=O)[C@H](N)c3ccc(O)cc3)C(=O)N2[C@H]1C(=O)O,mean signal,[1],239 (inactive)
same,log fold change Tl+ flux,F380Y/beta1,0.0448 (inactive)
same,log fold change Tl+ flux,F380Y/beta4,-0.0174 (inactive)
same,log fold change Tl+ flux,R275C/beta4,0.0282 (inactive)
same,log fold change Tl+ flux,R275C/Slo1WT/beta2,0.0404 (inactive)

# From PubChem BioAssay
